The results in this text go back to PubChem BioAssay (NCI).

Common to all, as to assay: NCI-60 one-dose screen, 48 h (100 = growth as untreated, 0 = no growth, -100 = all killed)
For one test, the system named is SK-MEL-2 melanoma. The following applies: 10 µM.
The test system of a further test is EKVX NSCLC. The following applies: 10 µM.
For a further test, the system named is SN12C renal. The following applies: 10 µM.
Another test relates to UO-31 renal. The following applies: 10 µM.
A further test has as its system TK-10 renal. The following applies: 10 µM unless noted.
Another test deals with ACHN renal. The settings on record: 10 µM.
Another test concerns CAKI-1 renal. The settings on record: 10 µM.
The subject of another test is A498 renal. The following applies: 10 µM.
The next test deals with CCRF-CEM leukemia. The following applies: 10 µM.
The subject of the next test is MOLT-4 leukemia. The following applies: 10 µM.
Another test relates to SR leukemia. The settings on record: 10 µM.
The next test concerns RPMI-8226 leukemia. The following applies: 10 µM.
For the next test, the system named is OVCAR-8 ovarian. The settings on record: 10 µM.
For a further test, the system named is OVCAR-5 ovarian. The settings on record: 10 µM.
Another test relates to SK-OV-3 ovarian. The following applies: 10 µM.
Another test concerns IGROV1 ovarian. The following applies: 10 µM.
A further test deals with OVCAR-3 ovarian. The settings on record: 10 µM.
The next test concerns HS 578T breast. The settings on record: 10 µM.
Another test relates to NCI/ADR-RES ovarian. The settings on record: 10 µM.
Another test concerns OVCAR-4 ovarian. The following applies: 10 µM.

The panel holds about 83,000 compounds, 20% with a hit somewhere; the sample as a whole holds those more often.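 Compound tested at a single concentration for 48 hours in 96-well plates; a percent growth value below 10 was scored as active.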 Unmarked numbers belong to inactive results. Active and inactive are the calls of the source.

In the case of `CCOC(=O)c1[nH]c(C)c(C(=O)O)c1C`, the growth in the test on SK-MEL-2 melanoma is 124%; in the test with EKVX NSCLC, 105%; with SN12C renal, 99.5%; with UO-31 renal it was 84.7%; with TK-10 renal, 104%; in the test on ACHN renal, 102%. Also, the growth in the test with CAKI-1 renal is 97.3%; with A498 renal it was 102%; in the test with CCRF-CEM leukemia it was 89.6%; with MOLT-4 leukemia, 91.9%; in the test on SR leukemia it was 97.6%; in the test on RPMI-8226 leukemia, 96.6%. Moreover, the growth in the test with OVCAR-8 ovarian is 105%; in the test on OVCAR-5 ovarian, 113%; with SK-OV-3 ovarian, 118%; in the test with IGROV1 ovarian, 108%; in the test on OVCAR-3 ovarian it was 115%; in the test on HS 578T breast it was 131%. In the test with NCI/ADR-RES ovarian, the growth is 107%.

Take `N#C/C(=C\c1cc(O)c(O)c(O)c1)C(N)=O`: the growth was 123% in the test on SK-MEL-2 melanoma; 97.4% with EKVX NSCLC; 107% in the test with SN12C renal; 110% in the test with UO-31 renal; 116% in the test with TK-10 renal; 96.6% in the test on ACHN renal. The growth in the test on CAKI-1 renal was 93.6%; with A498 renal, 119%; in the test on CCRF-CEM leukemia, 74%; in the test on MOLT-4 leukemia, 73.1%; in the test on SR leukemia, 72.9%; with RPMI-8226 leukemia, 19.6%. Further, the growth in the test with OVCAR-5 ovarian was 98.2%; in the test with OVCAR-4 ovarian, 45.7%; with SK-OV-3 ovarian it was 110%; in the test on IGROV1 ovarian, 122%; with OVCAR-3 ovarian, 107%; in the test with HS 578T breast, 110%. Moreover, the growth in the test on NCI/ADR-RES ovarian was 102%.

As to `Nc1ccc(C(=O)c2ccc(N)c(Br)c2)cc1Br`, the growth with SK-MEL-2 melanoma was 8.1% (active); in the test with EKVX NSCLC it was 50.9%; in the test with SN12C renal it was 29.2%; in the test with UO-31 renal it was 58.8%; in the test on TK-10 renal, 22.5%; in the test on ACHN renal it was 33.4%. The growth in the test on CAKI-1 renal is 42.9%; in the test with A498 renal, 28.6%; in the test on CCRF-CEM leukemia, 13.4%; in the test on MOLT-4 leukemia it was 35.5%; in the test with SR leukemia, 26.1%; in the test on RPMI-8226 leukemia it was 30.5%. For the same compound, the growth in the test with OVCAR-8 ovarian was 26.4%; in the test with OVCAR-5 ovarian, 40%; in the test with OVCAR-4 ovarian it was 49.1%; in the test with SK-OV-3 ovarian, 8.33% (active); in the test on IGROV1 ovarian it was 32.8%; in the test with HS 578T breast, -14.8% (active). For the same compound, in the test on NCI/ADR-RES ovarian, the growth is 0.17% (active).

With `O=C1Cc2cc(O)ccc2O1`, the growth is 101% in the test with SK-MEL-2 melanoma; 104% in the test with EKVX NSCLC; 102% with SN12C renal; 83.7% in the test with UO-31 renal; 115% in the test on TK-10 renal; 105% in the test on ACHN renal. The growth in the test with CAKI-1 renal is 103%; with A498 renal, 92.7%; with CCRF-CEM leukemia, 94%; in the test on MOLT-4 leukemia, 91.2%; with SR leukemia, 91.8%; in the test with RPMI-8226 leukemia, 96.1%. Also, the growth in the test with OVCAR-8 ovarian was 102%; in the test on OVCAR-5 ovarian, 113%; in the test with OVCAR-4 ovarian it was 118%; in the test on SK-OV-3 ovarian, 99.8%; in the test on IGROV1 ovarian, 104%; in the test on OVCAR-3 ovarian it was 120%. The values for the growth in the test with HS 578T breast and in the test with NCI/ADR-RES ovarian were 119% and 107%, respectively.

Regarding `Cc1cc(/C=C/c2ccc3cc(N(C)C)ccc3[n+]2C)c(C)n1-c1ccccc1`, the growth in the test on SK-MEL-2 melanoma is -51.6% (active); with EKVX NSCLC, 0.119% (active); in the test on SN12C renal it was -25.7% (active); in the test on UO-31 renal, 1.75% (active); in the test on TK-10 renal it was -5.02% (active); in the test on ACHN renal, -83.5% (active). For the same compound, the growth in the test on CAKI-1 renal was -31% (active); in the test on A498 renal it was -25% (active); in the test with CCRF-CEM leukemia, 0.765% (active); in the test on MOLT-4 leukemia, 0.162% (active); in the test with SR leukemia it was 2.29% (active); in the test with RPMI-8226 leukemia it was -30.2% (active). Moreover, the growth in the test with OVCAR-8 ovarian is -60.4% (active); in the test on OVCAR-4 ovarian, 10.4%; in the test with IGROV1 ovarian, 3.27% (active); in the test on OVCAR-3 ovarian, -73.3% (active); with HS 578T breast, -9.95% (active); in the test with NCI/ADR-RES ovarian, 24.7%.

`O=C(c1ccccc1)C1CCC1`: the growth with SK-MEL-2 melanoma is 96.7%; with EKVX NSCLC, 105%; in the test on SN12C renal it was 89.2%; with UO-31 renal, 76.1%; with TK-10 renal it was 93.4%; in the test with ACHN renal, 106%. The growth in the test on CAKI-1 renal is 98.5%; in the test on A498 renal it was 103%; in the test with CCRF-CEM leukemia, 88.6%; in the test with MOLT-4 leukemia it was 91.3%; in the test on SR leukemia, 92.7%; with RPMI-8226 leukemia, 98.9%. For the same compound, the growth was 99.1% in the test on OVCAR-8 ovarian; 109% in the test with OVCAR-5 ovarian; 100% with SK-OV-3 ovarian; 114% with IGROV1 ovarian; 108% with OVCAR-3 ovarian; 115% with HS 578T breast. Besides, in the test on NCI/ADR-RES ovarian, the growth is 107%.

Regarding `Nc1ccc(N)c([N+](=O)[O-])c1`, the growth in the test with SK-MEL-2 melanoma was 115%; in the test on EKVX NSCLC, 110%; with SN12C renal, 97.8%; in the test with UO-31 renal it was 88.2%; in the test with TK-10 renal it was 130%; with ACHN renal, 102%. The growth was 106% in the test with CAKI-1 renal; 100% with A498 renal; 107% in the test with CCRF-CEM leukemia; 104% with MOLT-4 leukemia; 115% in the test with SR leukemia; 98.8% in the test on RPMI-8226 leukemia. Besides, the growth is 111% with OVCAR-8 ovarian; 104% with OVCAR-5 ovarian; 113% in the test on IGROV1 ovarian; 106% with OVCAR-3 ovarian; 105% with HS 578T breast; 107% in the test on NCI/ADR-RES ovarian.

As for `O=C1OC[C@H]2[C@H](c3ccc(O)c(O)c3)c3cc(O)c(O)cc3C[C@H]12`, the growth in the test with SK-MEL-2 melanoma is 26.4%; in the test on EKVX NSCLC it was 152%; in the test with SN12C renal it was 110%; in the test with UO-31 renal, 47.2%; in the test on TK-10 renal it was 118%; with ACHN renal, 112%. Moreover, the growth in the test with CAKI-1 renal is 136%; in the test with A498 renal, 134%; in the test on CCRF-CEM leukemia, 205%; with MOLT-4 leukemia, 281%; in the test on SR leukemia, 330%; with RPMI-8226 leukemia it was 167%. Further, the growth with OVCAR-8 ovarian was 127%; in the test with OVCAR-5 ovarian, 100%; in the test on OVCAR-4 ovarian, 110%; in the test on SK-OV-3 ovarian, 135%; in the test with HS 578T breast it was 111%; in the test on NCI/ADR-RES ovarian, -28.4% (active).

Take `CN(C)c1nc2c([nH]1)c(=O)n(C)c(=O)n2C`: the growth was 98.7% with SK-MEL-2 melanoma; 104% in the test on EKVX NSCLC; 105% in the test on SN12C renal; 99.1% in the test with UO-31 renal; 107% with TK-10 renal; 102% in the test on ACHN renal. Besides, the growth with CAKI-1 renal was 102%; in the test with A498 renal, 89.6%; with CCRF-CEM leukemia it was 92.5%; in the test on MOLT-4 leukemia it was 99.6%; with SR leukemia, 102%; in the test on RPMI-8226 leukemia, 91.7%. The growth in the test with OVCAR-8 ovarian was 96.9%; in the test with OVCAR-5 ovarian it was 104%; in the test on OVCAR-4 ovarian it was 112%; in the test on IGROV1 ovarian, 101%; with HS 578T breast it was 93.2%; in the test on NCI/ADR-RES ovarian, 106%.
